Screening results: PubChem, several laboratories
An excerpt weighted towards active compounds, which were near 3.9% of everything screened.
BoNT A protease: BoNT/A light chain protease inhibitors, primary screen, biochemical, flow cytometry, MLPCN library; multiplex microsphere protease substrate cleavage; inhibition, % at 10 µM; actives 0.17% (n = 360,000); AID 588499, 2011
Autofluor counter: counter-screen for toxin protease inhibitors: compound fluorescence. AID 624483. compound autofluorescence counterscreen, microsphere flow cytometry; active compounds read high. fluorescence intensity (concentration not given with the values). actives 3.1% (n = 360,000); in the data active means fluorescence intensity above about 16000; inconclusive means no clear call, values can overlap the other calls
DUSP3 inh: VHR1 phosphatase inhibitors, primary screen, biochemical, absorbance, uHTS | inhibition, % at 13.3 µM | AID 1654, 2009 | actives 0.52% (n = 290,000) | recombinant VHR phosphatase, pNPP absorbance | Dual specificity protein phosphatase 3 (Homo sapiens), P51452; in the data active means inhibition above about 50%
Target sequence (P51452 whole entry, looked up): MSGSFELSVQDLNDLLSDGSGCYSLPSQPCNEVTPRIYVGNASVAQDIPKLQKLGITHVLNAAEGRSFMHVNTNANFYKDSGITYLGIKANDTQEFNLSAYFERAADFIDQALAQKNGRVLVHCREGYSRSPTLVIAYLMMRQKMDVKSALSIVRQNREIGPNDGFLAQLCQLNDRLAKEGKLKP
BoNT F protease: BoNT/F light chain protease inhibitors, primary screen, biochemical, flow cytometry, MLPCN library; Multiplex microsphere protease cleavage assay; inhibition, % at 10 µM; actives 0.22% (n = 360,000); AID 588497, 2011; in the data active means inhibition above about 35%, passing the limit was not always enough; inconclusive means no clear call, values can overlap the other calls
Anthrax LF prot: Bacillus anthracis LF protease inhibitors, primary screen, biochemical, multiplex microsphere, MLPCN library. multiplex microsphere protease cleavage assay. inhibition, % at 10 µM. Lethal factor (Bacillus anthracis), P15917. AID 588501, 2011. actives 0.12% (n = 360,000)
SARS 3CLpro inh: SARS-CoV 3CLpro protease inhibitors, primary screen, biochemical, quenched FRET | Replicase polyprotein 1ab (Severe acute respiratory syndrome coronavirus), P0C6X7 | recombinant SARS-CoV 3CLpro, quenched FRET peptide cleavage | inhibition, % at 6 µM | actives 0.14% (n = 290,000); in the data active means inhibition above about 12%
Numbers stand for hits; i = inactive; ? = inconclusive; nt = not tested or not shown. Unless noted, no stated cut-off is given here; in the data, active means inhibition above about 30%; inconclusive means no clear call, values can overlap the other calls; inactive means below that.

SMILES | BoNT A protease | Autofluor counter | DUSP3 inh | BoNT F protease | Anthrax LF prot | SARS 3CLpro inh
CCc1ccc(C2=NN(S(C)(=O)=O)C(c3cccs3)C2)cc1 (stereo not drawn) | i | 19673 | i | i | i | i
O=C(NCc1ccccc1Cl)C(=O)NCC1OCCCN1S(=O)(=O)c1cccs1 (stereo not drawn) | i | i | i | i | i | i
O=C(Nc1cccc(Cl)c1)OCc1cn(-c2ccc(Cl)cc2)nn1 | i | 16617 | i | i | i | i
Cc1ccc2nc(CSc3nc(C)cc(C)c3C#N)[nH]c2c1 | i | 21126 | i | i | i | i
O=C(c1cn(-c2ccccc2)nc1-c1cccc(Br)c1)N1CCOCC1 | i | i | i | i | i | i
CCC(C)(C(=O)NC1CCCCC1)N(C(=O)Cc1cccs1)c1ccccc1 (stereo not drawn) | i | i | i | i | i | i
O=C(O)CCC(=O)N1N=C(c2ccc(Br)cc2)CC1c1ccc(Br)cc1 (stereo not drawn) | i | i | 56 | i | i | i
CCCn1cnc2cc(NCc3cccc(OC)c3O)ccc21 | i | 19022 | i | i | i | i
O=c1c2cc(N3CCOCC3)ccc2[nH]c(=S)n1Cc1cccc(Cl)c1 | i | 23197 | i | i | i | i
CC1(C(=O)O)CCN1C(=O)c1ccccc1F (stereo not drawn) | i | i | nt | i | i | nt
CC(OC1=CC(=O)CCC1)C(=O)c1ccccc1 (stereo not drawn) | i | 20377 | i | i | i | i
Cc1ccccc1NC(=S)N1CCN(c2ccccc2Cl)CC1 | i | i | i | i | i | i
CCN(CC)CCCN(Cc1cc2cc3c(cc2[nH]c1=O)OCO3)C(=S)NCCCN(C)C | i | i | i | ? | i | i
Cc1cccc(OCc2nc(-c3nonc3N)no2)c1C | ? | 22795 | i | i | i | i
O=C(O)CN1C(=O)/C(=C\c2cc([N+](=O)[O-])ccc2OCc2ccccc2Cl)SC1=S | i | i | i | i | 32 | i
Nc1nc(C2CC(=O)OC23CCCCC3)cs1 (stereo not drawn) | i | i | i | i | i | i
O=C(O)C1CC=CCC1C(=O)NCc1ccccc1 (stereo not drawn) | i | 22945 | i | i | i | i
CCC1CCCCN1S(=O)(=O)c1ccc([N+](=O)[O-])cc1 (stereo not drawn) | i | i | 51 | ? | i | i
COCCN(C(=O)c1csnn1)C(C(=O)NC1CCCCC1)c1ccccc1F (stereo not drawn) | i | i | i | i | i | i
Cc1cnc(CN(C)C(=O)c2ccc3oc(Cc4ccc(Cl)cc4)nc3c2)[nH]1 | i | i | i | i | i | i
Cc1cccn2c(=O)c3c(nc12)N1CCc2ccccc2C1C1(C3)C(=O)NC(=O)N(C)C1=O (stereo not drawn) | i | 19729 | i | i | i | i
O=C(Nc1ccccc1)c1ccc(S(=O)(=O)NCc2ccco2)cc1 | i | i | i | i | i | i
CCOC(=O)C1=C(c2ccccc2)N=c2s/c(=C\c3cc(OC)c(OC)c(OC)c3)c(=O)n2C1c1cccs1 (stereo not drawn) | 41.1 | i | i | i | 33.9 | i
C/C(=N\Nc1cc(-c2ccccc2)nc(-c2ccc(Br)cc2)n1)c1cccc(N)c1 | i | 17624 | nt | i | i | i
O=C(Nc1ccccc1)N1CCN(c2cccc(C(F)(F)F)c2)CC1 | i | i | i | i | i | i
SMILES | BoNT A protease | Autofluor counter | DUSP3 inh | BoNT F protease | Anthrax LF prot | SARS 3CLpro inh
COCC(=O)Nc1ccc(S(=O)(=O)NCCc2ccccc2)cc1 | i | 16357 | i | i | i | i
CCN(CC)Cc1c(C(=O)N/N=C/c2ccccn2)nnn1-c1nonc1N | i | i | i | i | i | i
CCc1cc(C(=O)NNC(=S)Nc2cccc(C)c2)cs1 | i | 21356 | i | i | i | i
O=C1CC2c3ccccc3CCN2C(=O)CN1Cc1ccccc1 (stereo not drawn) | i | i | nt | i | i | nt
CC(=O)N1CCN(c2ccc(NC(=O)c3ccc4c(c3)OCCO4)cc2Cl)CC1 | i | i | i | i | i | i
O=C(Nc1ccccc1N1CCCC1)c1cc2ccccc2o1 | i | i | i | i | i | i
Cc1ccc(C(CC(=O)O)Nc2nc(N3CCOCC3)nc(N3CCOCC3)n2)cc1 (stereo not drawn) | i | i | i | i | i | i
CCn1cc(/C=N/NC(=O)COc2cccc3cccnc23)c2ccccc21 | i | i | i | i | i | i
Cc1cccc(C)c1Nc1nnc(SCc2cc([N+](=O)[O-])cc3c2OCOC3)s1 | i | 16667 | i | i | i | i
Cc1cc(C)cc(NCc2cc3c(cc2[N+](=O)[O-])OCO3)c1 | i | i | i | i | i | i
COCCSc1ccccc1C(=O)NCc1ccc(S(N)(=O)=O)cc1 | ? | 23008 | i | i | i | i
CCOC(=O)N1CCC(N2CCN(S(=O)(=O)c3ccc(Cl)cc3)CC2)CC1 | ? | 19293 | i | i | i | i
COc1ccc(-c2nc(CS(=O)(=O)CC(=O)NCCCN3CCN(C)CC3)c(C)o2)cc1 | i | i | 57 | i | i | i
O=[N+]([O-])c1ccc(-[n+]2nc(-c3ccccc3)nn2-c2ccccc2)cc1 | i | i | i | i | i | i
CC(=O)/C(=C/N(C)C)Sc1ccc(C)cc1 | i | i | i | i | i | i
CCOC(=O)NC1(NC(C)C)Oc2ccccc2O1 | i | i | i | i | i | i
O=C(CN1CCN(c2ccc(O)cc2)CC1)Nc1cc(S(=O)(=O)N2CCCCC2)ccc1Cl | i | i | 56 | i | i | i
Cc1c(C(=O)NC(C)CN2CCCCC2)oc2ccccc12 (stereo not drawn) | i | 17372 | i | i | i | i
CC(=O)Nc1nnc(-c2ccc3c(c2)CCCC3)o1 | i | i | i | i | i | i
c1ccc(-c2cn3c(n2)CCC3)cc1 | i | i | i | i | i | i
O=C(Cn1nc(C(F)(F)F)c2c1CCCC2)N1CCOCC1 | i | i | i | i | i | i
COc1ccc(-n2nc(N)c3c(=O)oc(N(C)C)nc32)cc1 | i | 16554 | i | i | i | i
CCOC(=O)c1c(C)[nH]c(C(=O)CN2C(=O)NC(C)(c3ccc4ccccc4c3)C2=O)c1C (stereo not drawn) | i | 20042 | i | i | i | i
Cc1ccc(CNC(=O)CCSCc2ccccc2F)cc1 | i | i | i | i | i | i
CCOC(=O)c1sc(NC(=O)CCN2C(=O)c3ccccc3C2=O)c(C(=O)OCC)c1C | i | i | i | i | i | i
SMILES | BoNT A protease | Autofluor counter | DUSP3 inh | BoNT F protease | Anthrax LF prot | SARS 3CLpro inh
O=C(N/N=C\c1c(O)ccc2ccccc12)c1ccc(S(=O)(=O)N2CCCCC2)cc1 | 32 | i | i | i | i | i
O=[N+]([O-])c1ccc(/C=N/N=C/c2ccc([N+](=O)[O-])o2)o1 | i | i | i | i | i | i
COc1cccc(OC)c1C(=O)OCC(=O)NCC1CCCCC1 | i | i | nt | i | i | nt
O=C(c1ccc2c(=O)n(Cc3ccc4c(c3)OCO4)c(=S)[nH]c2c1)N1CCCCC1 | i | 22165 | i | i | i | i
O=C(CCCN1C(=O)c2ccccc2C1=O)N1CCC(c2ccccc2)C1 (stereo not drawn) | i | 20922 | i | i | i | i
Cc1cccc(OCCSc2nnc(-c3ccoc3C)n2C)c1 | ? | 20328 | i | i | i | i
